Measurements: the supplement of paper PMC7866885, “A novel bicyclic 2,4-diaminopyrimidine inhibitor of Streptococcus suis dihydrofolate reductase” (PeerJ, 2021)
± gives the standard deviation.

Each compound was assayed on Streptococcus suis HE06 (assay: percent growth relative to DMSO control; higher = less growth inhibition). Settings: 10 µM; incubation time 18 h.
Experimental: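 CLSI broth microdilution: 5x10^4 CFU of Streptococcus suis (strain P1/7 or HE06) incubated with 10 µM Pathogen Box compound in cation-adjusted Mueller Hinton broth, 37 °C, 5% CO2, 18 h. Growth read as OD600 and expressed as percent of the DMSO-treated control (100%); mean ± SD of three independent experiments.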

SMILES	percent growth [%]
CC(C)(C)C(O)C(Oc1ccc(-c2ccccc2)cc1)n1cncn1 (centres undefined)	86.7 ± 8.5
CO/C=C(/C(=O)OC)c1ccccc1Oc1cc(Oc2ccccc2C#N)ncn1	76.8 ± 3.1
Cc1nn(C)c(C)c1NS(=O)(=O)c1c(Cl)cc(-c2ccnc(N3CCNCC3)c2)cc1Cl	94.8 ± 29
CCc1nn(C)c(C(=O)NCc2ccc(Oc3ccc(C)cc3)cc2)c1Cl	82.6 ± 11
CC1(C)OB(O)c2ccc(C3=NOC(c4cc(Cl)c(F)c(Cl)c4)(C(F)(F)F)C3)cc21 (centres undefined)	15.4 ± 15
CO/N=C(\C(=O)OC)c1ccccc1CO/N=C(\C)c1cccc(C(F)(F)F)c1	102 ± 17
CO[C@@H]1CN(c2ccc(C#CC3(O)CN4CCC3CC4)c(Cc3ccccc3)n2)C[C@H]1O (some centres undefined)	108 ± 2.9
Cc1nn(Cc2ccccc2)c(Cl)c1C(=O)NC1CCCCCC1	107 ± 13
O=C1O[C@@H](COc2ccon2)CN1c1cc(F)c(C2=CCN(Cc3ccccc3)CC2)c(F)c1	2.62 ± 3.7
Cc1cccc(C(=O)Nc2ccnc(N(C)C3CCN(CC(C)C)CC3)c2)c1	95.9 ± 30
Nc1c2c(nc3sc4c(c13)CCCC4)CCCC2	76.3 ± 20
O=C1O[C@@H](CO)CN1c1cc(F)c(C2=CCN(Cc3ccccc3)CC2)c(F)c1	3.88 ± 0.8
Cc1cc(C2=NOC(c3cc(Cl)c(F)c(Cl)c3)(C(F)(F)F)C2)ccc1C(=O)NCc1ccc2c(c1)C(C)(C)OB2O (centres undefined)	60.3 ± 9.8
CC1COC(Cn2cncn2)(c2ccc(Oc3ccc(Cl)cc3)cc2Cl)O1 (centres undefined)	77 ± 5.4
